PubChem BioAssay AID504339 (National Center for Advancing Translational Sciences (NCATS), 2011)
The whole screen tested about 390,000 compounds, of which about 17,000 (4.4%) were called active. About 8% were inconclusive and are not listed. Calls come from the whole dose curve; as a rule, active = well fitted inhibition curve with a large enough effect; inconclusive = small, poorly fitted or top-dose-only effect; inactive = no such curve, though single readings can be large or run the other way. The full list was thinned out, with actives kept by preference.

Target: Lysine-specific demethylase 4A (Homo sapiens) (UniProt O75164)
Assay: qHTS Assay for Inhibitors of JMJD2A-Tudor Domain; note: nearly all actives have a fitted effect of over 50% in size
Settings: AlphaScreen JMJD2A-Tudor / H3K4me3 peptide binding; series mostly up to 114 µM; activity change, negative = inhibition: at the top concentration
% is set by controls: 0 for no effect and ±100 for the full control effect; potency is the fitted concentration of half-maximal effect.

Sequence of Lysine-specific demethylase 4A (Homo sapiens) (O75164 whole entry, looked up, the tested form may be a part): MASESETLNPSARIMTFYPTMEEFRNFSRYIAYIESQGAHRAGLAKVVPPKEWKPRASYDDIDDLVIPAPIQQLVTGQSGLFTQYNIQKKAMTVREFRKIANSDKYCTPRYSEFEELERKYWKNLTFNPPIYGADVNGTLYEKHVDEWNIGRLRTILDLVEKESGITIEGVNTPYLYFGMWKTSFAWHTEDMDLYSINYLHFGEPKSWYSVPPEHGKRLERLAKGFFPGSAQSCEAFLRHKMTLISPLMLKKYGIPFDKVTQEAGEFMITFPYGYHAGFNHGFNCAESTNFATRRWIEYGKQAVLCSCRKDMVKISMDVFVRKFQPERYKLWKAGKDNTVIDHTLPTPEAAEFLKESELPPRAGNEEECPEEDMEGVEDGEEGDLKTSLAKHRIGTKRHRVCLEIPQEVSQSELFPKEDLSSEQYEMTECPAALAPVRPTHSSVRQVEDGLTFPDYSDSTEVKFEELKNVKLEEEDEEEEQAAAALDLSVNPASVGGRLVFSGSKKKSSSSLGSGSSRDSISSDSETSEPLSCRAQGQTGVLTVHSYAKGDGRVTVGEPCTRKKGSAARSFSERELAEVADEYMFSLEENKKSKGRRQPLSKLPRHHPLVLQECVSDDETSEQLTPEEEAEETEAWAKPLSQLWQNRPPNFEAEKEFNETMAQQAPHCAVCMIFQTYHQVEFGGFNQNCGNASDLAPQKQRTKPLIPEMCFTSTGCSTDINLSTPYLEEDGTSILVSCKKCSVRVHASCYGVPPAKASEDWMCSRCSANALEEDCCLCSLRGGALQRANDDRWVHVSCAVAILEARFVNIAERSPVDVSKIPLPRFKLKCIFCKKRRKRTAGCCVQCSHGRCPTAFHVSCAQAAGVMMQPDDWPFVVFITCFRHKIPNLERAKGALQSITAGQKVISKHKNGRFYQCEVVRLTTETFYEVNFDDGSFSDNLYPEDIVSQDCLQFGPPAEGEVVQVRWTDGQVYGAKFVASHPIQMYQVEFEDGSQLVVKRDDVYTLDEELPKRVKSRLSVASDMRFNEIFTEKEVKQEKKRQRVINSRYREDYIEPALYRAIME

| SMILES | activity change, negative = inhibition | Potency |
| --- | --- | --- |
| O=C(CN1CCCCCC1)NCCN1C(=O)S/C(=C\c2ccccc2Cl)C1=O | -27.5% (inactive) |  |
| CCCCOCCCNC(=O)c1ccccc1OCC | -7.56% (inactive) |  |
| S=c1[nH]nc(-c2ccco2)n1/N=C/c1ccc(Br)s1 |  | 28.2 µM (active) |
| Cc1cc2c(cc1C)N(C(=O)CN1C(=O)c3ccccc3C1=O)C(C)(C)c1ssc(=S)c1-2 |  | 39.8 µM (active) |
| Cc1ccc2c(c1)-c1c(cnn1CC(=O)Nc1ccccc1C#N)CO2 | -9.82% (inactive) |  |
| CC(OC(=O)c1ccc2ccccc2n1)C(=O)c1ccccc1 (stereo not given) | -2.94% [at 11.4 µM] (inactive) |  |
| O=C(CC1Oc2ccc(Cl)cc2NC1=O)NCc1ccccc1 (stereo not given) | -14.2% (inactive) |  |
| CCOC(=O)c1cc2c(=O)n3ccccc3nc2n(CC2CCCO2)c1=NC(=O)c1ccc(C(C)(C)C)cc1 (stereo not given) | 7.85% (inactive) |  |
| COc1ccc(CNc2nc(-c3ccc(Cl)cc3)nn2S(=O)(=O)c2ccc(C)cc2)cc1 | -7.22% (inactive) |  |
| S=c1[nH]nc(-c2cc(-c3ccsc3)n[nH]2)n1-c1ccccc1 |  | 44.7 µM (active) |
| CCOc1ccc(CC(=O)NCCc2csc3nc(-c4ccccc4F)nn23)cc1 | -13.4% (inactive) |  |
| CN(C)c1ccc(C(=O)NCC(=O)OC(C(=O)Nc2cc(C(F)(F)F)ccc2Cl)c2ccccc2)cc1 (stereo not given) | -27.4% (inactive) |  |
| O=C(CN1C(=O)COc2ccc(S(=O)(=O)N3CCOCC3)cc21)N1CCN(c2cccc(Cl)c2)CC1 | -21.2% (inactive) |  |
| CCn1c(C)c(C)c2cc(C(=O)NCCc3cc(OC)ccc3OC)ccc21 |  | 35.5 µM (active) |
| CC(=O)Nc1c(C)nn(-c2ccccc2)c1N1CCC(C(=O)Nc2cc(Cl)ccc2C)CC1 | -14% (inactive) |  |
| Cc1cc(C)nc(N/N=C/c2c(CO)cnc(C)c2O)n1 |  | 89.1 µM (active) |
| CCOC(=O)c1cnc(SCC(=O)NCc2ccco2)nc1N | -19.4% (inactive) |  |
| CN(C(=O)CSc1nnc(NC(=O)Nc2ccccc2)s1)c1ccccc1 | -10.4% (inactive) |  |
| O=C(CSC1=Nc2ccccc2C2=NC(c3ccccc3)C(=O)N12)NCC1CCCO1 (stereo not given) | 0.929% (inactive) |  |
| Cc1nnc(C)n1-c1ccc(C(=O)Nc2cccc(Br)c2)cc1 | -7.42% (inactive) |  |
| O=C(NCc1cccnc1)C(=O)NCC(c1cccnc1)N1CCN(c2ccccc2)CC1 (stereo not given) | 10.9% (inactive) |  |
| COc1ccc(C(=O)/C=C/Nc2ccccn2)cc1 | 1.84% (inactive) |  |
| CN(C)C(=O)c1nc2ccc(Cl)cn2c1CN1CCN(c2ncccn2)CC1 | -8.97% (inactive) |  |
| C/C(=N/NC(=O)CCc1ccccc1)c1ccco1 | 1.37% (inactive) |  |
| Cc1ccc(CNC(=O)CSc2c3c(nc4cc(Cl)ccc24)CCCC3)cc1 | -3.31% (inactive) |  |

| SMILES | activity change, negative = inhibition | Potency |
| --- | --- | --- |
| COc1ccc(NC(C)=O)cc1NC(=O)CN1CCN(c2ccc(F)cc2)CC1 | -16.2% (inactive) |  |
| CCCCCn1c(CCCNC(=O)c2ccccc2OC)nc2ccccc21 | -15.7% (inactive) |  |
| O=C(CCSCc1cccc(F)c1)NCc1ccccc1 | -0.612% (inactive) |  |
| CC(=O)N1CCCc2cc(S(=O)(=O)N3CCC(C(=O)NCc4ccc(C)cc4)CC3)ccc21 | -11.6% (inactive) |  |
| Cc1ccc(NS(=O)(=O)c2cc3c(cc2Br)NC(=O)CO3)cc1C | -12.9% (inactive) |  |
| CCN1CCN(Cc2c(O)ccc3oc(C)c(C(=O)Nc4ccc(C)cc4C)c23)CC1 | -20.1% (inactive) |  |
| CC(C)(C)C(=O)OCc1nc(-c2ccc(O)c(O)c2)cs1 |  | 3.55 µM (active) |
| CCOC(=O)C[C@H]1c2ccc(C(F)(F)F)cc2S(=O)(=O)N1c1ccccc1 | -14.3% (inactive) |  |
| c1coc(CCNc2ncnc3ccc(-c4ccc5c(c4)OCO5)cc23)c1 |  | 56.2 µM (active) |
| O=C(NCC12CC3CC(CC(C3)C1)C2)c1cc2nc(-c3ccccc3)cc(C(F)(F)F)n2n1 | 17.5% (inactive) |  |
| COc1ccc(OC)c2sc(N3CCN(C(=O)C4COc5ccccc5O4)CC3)nc12 (stereo not given) | -18.2% (inactive) |  |
| O=C(CSc1nccn1Cc1ccc(Cl)cc1)NCc1ccccc1 | -23.4% (inactive) |  |
| CCc1ccccc1NC(=O)N1CCC2(CC1)Oc1ccccc1C(=O)N2Cc1ccccc1F | -9.82% (inactive) |  |
| CCOC(=O)c1ccc(NC(=O)C2CC(=O)N(c3ccc4c(c3)OCCO4)C2)cc1 (stereo not given) | -16.7% (inactive) |  |
| COc1cccc(OCC(O)CNC(=O)c2oc3c(C)c(C)ccc3c2C)c1 (stereo not given) | -29.9% (inactive) |  |
| Cc1cccc(C(=O)N2CCc3c([nH]c4ccccc34)C2CC(C)C)n1 (stereo not given) | -29.9% (inactive) |  |
| Cc1ccc(C(=O)CSc2nc(-c3ccccc3)nc3c2CCCC3)c(C)c1 | 27.3% (inactive) |  |
| CCc1cc(C(=O)c2ccc(OC)cc2)c(NC(=O)CN2CCN(C)CC2)s1 | -35.7% (inactive) |  |
| CC(=O)NNc1cc(=O)c2c(=O)n(C)c(=O)n(C)c2[nH]1 |  | 10 µM (active) |
| COc1cccc(N2CC(NC(=O)/C=C\c3ccccc3)CC2=O)c1 (stereo not given) | -14.9% (inactive) |  |
| COc1cccc(NC(=S)NC(=O)c2c(Cl)c(C)nn2C)c1 |  | 89.1 µM (active) |
| Cc1cc(NC(=O)CSc2ncc(C(=O)Nc3ccc(Cl)cc3)c(=O)n2C)no1 | 3.57% (inactive) |  |
| CCN1CCN(CCNC(=O)c2ccc(/C=C3/Sc4ccccc4N(Cc4cccc(C)c4)C3=O)cc2)CC1 |  | 50.1 µM (active) |
| Cc1cc(/C=C2/NC(=O)NC2=O)c(C)n1-c1cccnc1 | -19.2% (inactive) |  |
| CC1Cc2cc(/C(O)=C3\C(=O)C(=O)N(Cc4cccnc4)C3c3ccccc3F)ccc2O1 (stereo not given) | -12.8% (inactive) |  |
